Measured values reported in the supplement of paper PMC10849652.
Of roughly 8,800 targets only a part is listed; those with a hit were picked by preference. About 0.5% of all pairs of compound and target were hits. A number with no mark means an inactive call.

How the values were obtained:
Test in all cases: log2 fold change, soluble protein after heating vs DMSO (PISA); higher = thermal stabilisation; K562 lysate, 10 uM; active = over 0.2 and 3.5 SD of the protein, either way, in both replicates (recomputed)
alvocidib = compound: CN1CC[C@H](c2c(O)cc(O)c3c(=O)cc(-c4ccccc4Cl)oc23)[C@H](O)C1 [alvocidib]
How it was run: (§1)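 K562 pellets were dounce-homogenised in PBS pH 7.4 containing 1 mM MgCl2, and the crude extract, at 1 mg/mL protein, was exposed to 10 μM compound for 30 min. Aliquots were heated for 3 min across 48°C-58°C, pooled, brought to 0.5% NP-40 at 4°C and spun at 21,000xg for 90 min, with the supernatant taken as soluble protein. TMTpro 16plex LC-MS/MS with equalised channel sums quantified that protein. Values are log-two fold changes in thermal stability relative to solvent controls, taken from duplicates.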

Tubastatin A = compound: CN1CCc2c(c3ccccc3n2Cc2ccc(C(=O)NO)cc2)C1 [Tubastatin A]
How it was run: as §1

[1] = compound: CNC(=O)C1=CC=CC=C1NC2=NC(=NC=C2Cl)NC3=C(C=C(C=C3)N4CCOCC4)OC
How it was run: as §1

defactinib = compound: CNC(=O)c1ccc(Nc2ncc(C(F)(F)F)c(NCc3nccnc3N(C)S(C)(=O)=O)n2)cc1 [defactinib]
How it was run: as §1

[2] = compound: CNc1nc(-c2ccc3c(N)n[nH]c3c2)cc(N2C[C@@H](C(=O)NC3CCCCC3)CC[C@H]2C)n1
How it was run: as §1

encorafenib = compound: COC(=O)N[C@@H](C)CNc1nccc(-c2cn(C(C)C)nc2-c2cc(Cl)cc(NS(C)(=O)=O)c2F)n1 [encorafenib]
How it was run: as §1

[3] = compound: COC(=O)[C@H](CCSC)NC(=O)C1=C(C=C(C=C1)NC[C@H](CS)N)C2=CC=CC=C2
How it was run: as §1

alisertib = compound: COc1cc(Nc2ncc3c(n2)-c2ccc(Cl)cc2C(c2c(F)cccc2OC)=NC3)ccc1C(=O)O [alisertib]
How it was run: as §1

[4] = compound: COc1cc2nc(-c3cc(F)ccc3O)nc(N[C@@H]3CNC[C@H]3C(C)(C)O)c2cc1OC
How it was run: as §1

gefitinib = compound: COc1cc2ncnc(Nc3ccc(F)c(Cl)c3)c2cc1OCCCN1CCOCC1 [gefitinib]
How it was run: as §1

lapatinib = compound: CS(=O)(=O)CCNCc1ccc(-c2ccc3ncnc(Nc4ccc(OCc5cccc(F)c5)c(Cl)c4)c3c2)o1 [lapatinib]
How it was run: as §1

pictilisib = compound: CS(=O)(=O)N1CCN(Cc2cc3nc(-c4cccc5[nH]ncc45)nc(N4CCOCC4)c3s2)CC1 [pictilisib]
How it was run: as §1

crizotinib = compound: C[C@@H](Oc1cc(-c2cnn(C3CCNCC3)c2)cnc1N)c1c(Cl)ccc(F)c1Cl [crizotinib]
How it was run: as §1

[5] = compound: C[C@H](C1=CC=C(C=C1)C(=O)NC2=C3C=CNC3=NC=C2)N
How it was run: as §1

duvelisib = compound: C[C@H](Nc1ncnc2nc[nH]c12)c1cc2cccc(Cl)c2c(=O)n1-c1ccccc1 [duvelisib]
How it was run: as §1

gandotinib = compound: Cc1cc(Nc2cc(CN3CCOCC3)c3nc(C)c(Cc4ccc(Cl)cc4F)n3n2)n[nH]1 [gandotinib]
How it was run: as §1

tozasertib = compound: Cc1cc(Nc2cc(N3CCN(C)CC3)nc(Sc3ccc(NC(=O)C4CC4)cc3)n2)n[nH]1 [tozasertib]
How it was run: as §1

doramapimod = compound: Cc1ccc(-n2nc(C(C)(C)C)cc2NC(=O)Nc2ccc(OCCN3CCOCC3)c3ccccc23)cc1 [doramapimod]
How it was run: as §1

bafetinib = compound: Cc1ccc(NC(=O)c2ccc(CN3CC[C@H](N(C)C)C3)c(C(F)(F)F)c2)cc1Nc1nccc(-c2cncnc2)n1 [bafetinib]
How it was run: as §1

[6] = compound: Cc1cccc(CC(=O)N2CCc3c2ccc(-c2cn(C)c4ncnc(N)c24)c3F)n1
How it was run: as §1

Chain of UniProt P57678 (P57678 whole entry, looked up): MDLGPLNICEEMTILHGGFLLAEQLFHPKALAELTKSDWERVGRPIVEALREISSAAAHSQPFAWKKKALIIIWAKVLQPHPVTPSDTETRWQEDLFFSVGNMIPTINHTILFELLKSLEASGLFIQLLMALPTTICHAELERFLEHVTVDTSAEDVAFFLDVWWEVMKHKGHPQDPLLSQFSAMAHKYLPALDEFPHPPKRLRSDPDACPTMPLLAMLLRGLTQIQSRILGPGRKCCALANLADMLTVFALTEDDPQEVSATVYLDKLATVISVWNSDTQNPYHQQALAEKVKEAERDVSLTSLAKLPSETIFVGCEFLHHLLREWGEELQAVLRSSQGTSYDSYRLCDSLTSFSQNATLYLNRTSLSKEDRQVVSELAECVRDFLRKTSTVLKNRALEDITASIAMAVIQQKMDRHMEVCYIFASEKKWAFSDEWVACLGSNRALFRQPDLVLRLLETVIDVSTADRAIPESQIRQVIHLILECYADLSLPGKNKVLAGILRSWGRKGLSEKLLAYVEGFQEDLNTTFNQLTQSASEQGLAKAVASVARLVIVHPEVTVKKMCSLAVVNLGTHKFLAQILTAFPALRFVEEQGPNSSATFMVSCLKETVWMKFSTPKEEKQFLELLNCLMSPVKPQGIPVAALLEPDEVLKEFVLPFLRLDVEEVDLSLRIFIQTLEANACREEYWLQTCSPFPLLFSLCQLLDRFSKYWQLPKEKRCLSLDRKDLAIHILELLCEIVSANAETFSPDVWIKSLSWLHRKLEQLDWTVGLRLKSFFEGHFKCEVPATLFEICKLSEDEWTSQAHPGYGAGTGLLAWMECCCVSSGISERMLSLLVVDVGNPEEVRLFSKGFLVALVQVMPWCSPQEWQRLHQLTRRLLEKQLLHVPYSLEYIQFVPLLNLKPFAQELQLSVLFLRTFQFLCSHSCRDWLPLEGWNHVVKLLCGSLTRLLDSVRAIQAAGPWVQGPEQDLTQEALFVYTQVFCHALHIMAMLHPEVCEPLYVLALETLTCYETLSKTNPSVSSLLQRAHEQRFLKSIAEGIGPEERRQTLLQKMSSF
Chain of UniProt Q01844 (Q01844 whole entry, looked up): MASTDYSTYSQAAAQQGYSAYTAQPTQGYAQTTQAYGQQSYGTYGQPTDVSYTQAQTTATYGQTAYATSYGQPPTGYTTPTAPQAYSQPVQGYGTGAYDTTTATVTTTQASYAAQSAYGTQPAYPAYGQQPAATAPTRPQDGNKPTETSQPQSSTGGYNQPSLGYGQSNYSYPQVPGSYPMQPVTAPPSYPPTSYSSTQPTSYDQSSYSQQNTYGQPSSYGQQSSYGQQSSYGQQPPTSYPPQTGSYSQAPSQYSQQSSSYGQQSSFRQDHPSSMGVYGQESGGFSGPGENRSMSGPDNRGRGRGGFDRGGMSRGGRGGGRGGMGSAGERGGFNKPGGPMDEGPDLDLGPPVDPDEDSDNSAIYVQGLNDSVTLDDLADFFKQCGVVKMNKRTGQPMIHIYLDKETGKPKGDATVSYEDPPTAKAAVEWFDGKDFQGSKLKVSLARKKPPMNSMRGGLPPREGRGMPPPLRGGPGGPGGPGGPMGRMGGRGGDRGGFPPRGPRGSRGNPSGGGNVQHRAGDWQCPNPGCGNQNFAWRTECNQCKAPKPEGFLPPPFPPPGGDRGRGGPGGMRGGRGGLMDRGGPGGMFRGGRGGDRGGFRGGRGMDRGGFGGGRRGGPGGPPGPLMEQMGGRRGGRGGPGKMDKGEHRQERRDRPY
Chain of UniProt Q86UY5 (Q86UY5 whole entry, looked up): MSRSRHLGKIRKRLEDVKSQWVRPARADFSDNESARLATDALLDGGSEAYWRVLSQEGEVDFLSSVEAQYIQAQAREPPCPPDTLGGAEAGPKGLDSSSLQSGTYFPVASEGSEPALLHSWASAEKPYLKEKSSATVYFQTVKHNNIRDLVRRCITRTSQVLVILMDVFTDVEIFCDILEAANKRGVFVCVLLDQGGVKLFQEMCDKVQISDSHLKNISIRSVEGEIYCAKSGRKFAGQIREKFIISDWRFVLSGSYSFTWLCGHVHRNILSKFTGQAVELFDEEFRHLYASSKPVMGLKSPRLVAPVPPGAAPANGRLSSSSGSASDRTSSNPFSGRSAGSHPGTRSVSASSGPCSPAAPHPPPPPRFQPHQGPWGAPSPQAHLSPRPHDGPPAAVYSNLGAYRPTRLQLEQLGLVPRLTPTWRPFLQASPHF
Chain of UniProt Q6P2E9 (Q6P2E9 whole entry, looked up): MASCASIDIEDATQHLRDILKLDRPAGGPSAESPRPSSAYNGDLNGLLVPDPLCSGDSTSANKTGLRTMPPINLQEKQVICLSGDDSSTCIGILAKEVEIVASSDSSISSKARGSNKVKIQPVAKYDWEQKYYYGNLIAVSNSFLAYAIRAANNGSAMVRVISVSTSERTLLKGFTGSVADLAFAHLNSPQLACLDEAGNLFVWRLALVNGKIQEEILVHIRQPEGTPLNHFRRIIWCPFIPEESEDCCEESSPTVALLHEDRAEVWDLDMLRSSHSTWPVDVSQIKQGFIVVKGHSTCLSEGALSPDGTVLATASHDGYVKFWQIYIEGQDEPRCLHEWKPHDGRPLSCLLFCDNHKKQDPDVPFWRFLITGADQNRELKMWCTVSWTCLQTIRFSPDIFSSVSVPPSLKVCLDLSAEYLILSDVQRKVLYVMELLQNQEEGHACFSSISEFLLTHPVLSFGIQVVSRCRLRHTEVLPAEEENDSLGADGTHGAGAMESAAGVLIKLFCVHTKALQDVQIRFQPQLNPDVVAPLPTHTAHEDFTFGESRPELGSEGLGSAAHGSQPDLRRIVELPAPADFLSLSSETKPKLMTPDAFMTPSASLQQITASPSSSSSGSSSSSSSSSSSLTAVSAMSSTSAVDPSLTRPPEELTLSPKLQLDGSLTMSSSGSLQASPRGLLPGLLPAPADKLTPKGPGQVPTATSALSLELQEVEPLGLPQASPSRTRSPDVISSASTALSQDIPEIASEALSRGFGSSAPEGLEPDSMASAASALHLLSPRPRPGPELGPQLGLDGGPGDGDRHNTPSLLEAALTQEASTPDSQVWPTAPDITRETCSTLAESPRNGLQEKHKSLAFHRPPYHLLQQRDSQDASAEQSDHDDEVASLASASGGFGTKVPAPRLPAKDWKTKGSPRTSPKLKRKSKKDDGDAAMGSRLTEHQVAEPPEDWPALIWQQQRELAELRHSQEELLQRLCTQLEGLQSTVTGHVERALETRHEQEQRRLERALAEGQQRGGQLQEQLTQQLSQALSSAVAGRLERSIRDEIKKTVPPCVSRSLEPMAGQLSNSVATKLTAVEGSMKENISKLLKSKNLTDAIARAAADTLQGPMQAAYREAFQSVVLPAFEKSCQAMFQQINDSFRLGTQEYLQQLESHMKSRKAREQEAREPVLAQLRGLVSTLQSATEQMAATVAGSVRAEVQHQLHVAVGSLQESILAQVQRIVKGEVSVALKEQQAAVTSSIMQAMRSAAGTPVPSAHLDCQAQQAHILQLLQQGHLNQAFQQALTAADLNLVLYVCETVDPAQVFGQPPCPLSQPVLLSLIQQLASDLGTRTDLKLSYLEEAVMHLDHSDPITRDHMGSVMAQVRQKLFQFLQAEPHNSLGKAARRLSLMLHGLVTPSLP
Chain of UniProt Q9BQS8 (Q9BQS8 whole entry, looked up): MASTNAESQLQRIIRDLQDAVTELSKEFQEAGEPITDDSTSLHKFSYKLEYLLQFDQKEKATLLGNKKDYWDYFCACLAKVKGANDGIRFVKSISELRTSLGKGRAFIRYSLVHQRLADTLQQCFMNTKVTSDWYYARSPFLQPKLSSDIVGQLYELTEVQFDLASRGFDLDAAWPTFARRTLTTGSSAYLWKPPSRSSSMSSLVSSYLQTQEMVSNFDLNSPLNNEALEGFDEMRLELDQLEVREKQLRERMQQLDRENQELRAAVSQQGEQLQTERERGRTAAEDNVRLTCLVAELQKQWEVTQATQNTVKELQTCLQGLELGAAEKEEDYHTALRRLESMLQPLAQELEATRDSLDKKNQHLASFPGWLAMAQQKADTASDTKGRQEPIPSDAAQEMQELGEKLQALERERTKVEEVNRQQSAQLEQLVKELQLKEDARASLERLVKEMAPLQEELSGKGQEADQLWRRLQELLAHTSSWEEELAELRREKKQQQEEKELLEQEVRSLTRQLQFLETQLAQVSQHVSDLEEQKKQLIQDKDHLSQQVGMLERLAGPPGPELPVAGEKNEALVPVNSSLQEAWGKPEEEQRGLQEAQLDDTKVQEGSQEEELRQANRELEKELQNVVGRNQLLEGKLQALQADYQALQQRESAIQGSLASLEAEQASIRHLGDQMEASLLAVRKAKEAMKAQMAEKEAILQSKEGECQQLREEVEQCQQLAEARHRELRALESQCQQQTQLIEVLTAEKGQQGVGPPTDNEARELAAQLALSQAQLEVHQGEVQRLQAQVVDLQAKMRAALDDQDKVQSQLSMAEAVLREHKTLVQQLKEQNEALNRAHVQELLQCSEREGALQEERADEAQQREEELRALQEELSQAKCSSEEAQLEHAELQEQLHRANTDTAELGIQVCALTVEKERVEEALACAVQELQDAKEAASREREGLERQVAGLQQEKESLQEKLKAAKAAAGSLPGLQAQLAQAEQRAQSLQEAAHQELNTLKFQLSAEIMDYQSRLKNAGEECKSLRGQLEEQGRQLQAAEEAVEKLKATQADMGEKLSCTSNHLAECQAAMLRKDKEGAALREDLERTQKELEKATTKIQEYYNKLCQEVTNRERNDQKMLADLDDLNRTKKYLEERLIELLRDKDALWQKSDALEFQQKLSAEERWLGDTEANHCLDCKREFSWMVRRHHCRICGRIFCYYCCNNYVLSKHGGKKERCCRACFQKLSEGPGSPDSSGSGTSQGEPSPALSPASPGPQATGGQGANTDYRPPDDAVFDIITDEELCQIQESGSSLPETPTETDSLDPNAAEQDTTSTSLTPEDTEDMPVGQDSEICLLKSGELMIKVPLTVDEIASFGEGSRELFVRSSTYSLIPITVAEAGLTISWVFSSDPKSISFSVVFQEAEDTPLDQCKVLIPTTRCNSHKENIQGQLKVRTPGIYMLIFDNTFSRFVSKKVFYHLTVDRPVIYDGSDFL

Target | log2 fold change (alvocidib) | log2 fold change (Tubastatin A) | log2 fold change [1] | log2 fold change (defactinib) | log2 fold change [2] | log2 fold change (encorafenib) | log2 fold change [3] | log2 fold change (alisertib) | log2 fold change [4] | log2 fold change (gefitinib) | log2 fold change (lapatinib) | log2 fold change (pictilisib) | log2 fold change (crizotinib) | log2 fold change [5] | log2 fold change (duvelisib) | log2 fold change (gandotinib) | log2 fold change (tozasertib) | log2 fold change (doramapimod) | log2 fold change (bafetinib) | log2 fold change [6]
FADS3 (UniProt Q9Y5Q0) | -0.051 | 0.1 | -0.047 | 0.198 | -0.08 | 0.097 | 0.096 | 0 | 0 | 0.063 | 0.13 | -0.014 | -0.065 | -0.322 | -0.09 | 0 | 0.079 | -0.001 | -0.131 | -0.309
FAM83A (UniProt Q86UY5) | -0.095 | -0.039 | 0.061 | -0.055 | 0.015 | 0.02 | 0.07 | 0.02 | -0.013 | 0.017 | 0.012 | 0.021 | 0.086 | -0.142 | -0.047 | 0.155 | -0.013 | 0.195 | -0.053 | 0.056
EWSR1 isoform 5 (UniProt Q01844) | -0.002 | 0.101 | -0.017 | -0.011 | 0.021 | -0.022 | -0.036 | 0.049 | -0.005 | -0.003 | -0.008 | 0.021 | 0.048 | -0.07 | -0.047 | 0.061 | -0.016 | -0.025 | 0.031 | 0.009
FBXO38 (UniProt Q6PIJ6) | -0.008 | -0.043 | -0.616 (active) | 0.019 | 0.01 | -0.004 | -0.038 | -0.015 | -0.062 | 0.056 | 0.039 | -0.052 | 0.038 | 0.018 | 0.01 | -0.037 | 0.119 | 0.05 | -0.316 | -0.016
FYCO1 isoform 4 (UniProt Q9BQS8) | -0.052 | 0 | -0.001 | -0.002 | -0.006 | 0.033 | 0.024 | 0.018 | 0.018 | 0.016 | -0.005 | -0.018 | -0.018 | -0.114 | 0.036 | 0.229 | 0.021 | -0.009 | -0.019 | 0.176
EDC4 (UniProt Q6P2E9) | -0.012 | -0.14 | 0.015 | -0.008 | -0.034 | 0.009 | -0.116 | 0.021 | 0.021 | -0.017 | -0.025 | -0.029 | -0.01 | -0.044 | 0.016 | -0.027 | -0.016 | -0.014 | -0.043 | 0.049
GEMIN4 (UniProt P57678) | 0.017 | -0.196 | 0.078 | -0.014 | -0.072 | 0.022 | 0.013 | -0.006 | -0.005 | 0.016 | -0.031 | -0.012 | -0.065 | -0.013 | 0.004 | -0.188 | -0.009 | 0.032 | -0.038 | 0.039
FYB1 isoform 3 (UniProt O15117) | -0.012 | -0.001 | 0.013 | 0.033 | 0.065 | -0.005 | -0.035 | -0.012 | -0.014 | -0.029 | 0.045 | -0.008 | -0.082 | 0.147 | 0.01 | -0.051 | 0.052 | -0.007 | -0.062 | -0.058
